The campaign covered roughly 340,000 compounds. About 1,800 (0.53%) were called active. Shown is part of a subset that was picked to be rich in actives. Values without a mark were called inactive.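 Rule for the calls: active = activation over 3 SD above normal in the single-dose calcium agonist read (cut at about 30% in these data); inactive = the rest.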

D(2) dopamine receptor (Homo sapiens), sequence (P14416 whole entry, looked up): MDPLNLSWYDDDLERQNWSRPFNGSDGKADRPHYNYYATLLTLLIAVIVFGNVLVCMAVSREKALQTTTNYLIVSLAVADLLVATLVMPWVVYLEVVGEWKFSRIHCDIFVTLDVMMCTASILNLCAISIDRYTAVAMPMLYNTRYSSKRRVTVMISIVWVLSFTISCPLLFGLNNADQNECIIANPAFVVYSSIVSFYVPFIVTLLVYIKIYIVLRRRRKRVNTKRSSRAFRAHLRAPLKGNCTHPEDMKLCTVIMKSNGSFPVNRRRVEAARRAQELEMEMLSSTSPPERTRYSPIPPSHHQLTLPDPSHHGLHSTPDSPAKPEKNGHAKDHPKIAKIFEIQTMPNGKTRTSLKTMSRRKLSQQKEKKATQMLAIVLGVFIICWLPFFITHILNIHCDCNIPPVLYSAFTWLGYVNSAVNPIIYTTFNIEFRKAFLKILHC

This assay addresses D(2) dopamine receptor (Homo sapiens) (UniProt P14416). The assay can be described thus: HTS Assay for Allosteric Agonists of the Human D2 Dopamine Receptor: Primary Screen for Agonists. Note: 0% is about no effect. The conditions noted are these: HEK293 T-REx D2 cells, calcium flux agonist mode; at 2 µM; active compounds read high. The text has this:
NIH Chemical Genomics Center [NCGC] NIH Molecular Libraries Probe Centers Network [MLPCN] MLPCN Grant: NS064831-01 Assay Submitter (PI): David Sibley Dopamine receptors (DARs) are involved in the etiology and/or therapy of a number of neuropsychiatric and endocrine disorders. For instance, all receptor-based antiparkinsonian drugs work via stimulating the D2 DAR subtype whereas all FDA-approved antipsychotic agents are antagonists of this receptor. […] There are three different types of allosteric modulators that we are seeking, two of which will stimulate or augment receptor signaling, allosteric agonists and potentiators, while the third, allosteric antagonists, will attenuate receptor signaling. The present primary screening assay measures compound agonism by tracking calcium flux in a […], inducible Hek293 Trex D2 cell line.
Freshly passaged cells are plated in 1536 well black, clear bottom plates at a density of 4000 cells/well in 3 ul of complete media containing 1x tetracycline inducer. After an overnight incubation at […] in 5% CO2, cells are loaded with 2 ul of the no wash Calcium Assay Kit (ABD Bioquest) and incubated at room temperature for 30 to 90 minutes. Agonist read: A 10 cycle (1 second/cycle) baseline measurement is taken and then the FDSS online 1536 pintool delivers 23 nl of compound library (as well as dopamine controls) to the plate. The plate is measured for kinetically at 1 cycle/sec for 180 seconds and is considered to be the agonist portion of the assay (eg, compounds which activate a positive calcium response during this portion are flagged as potential agonists). Following the 180 second read, 1 ul of either an EC20 (positive modulation assay) or EC80 (negative modulation assay) is delivered by an onboard pipette head. Measurements are taken kinetically for an additional 180 seconds.
(Calcium flux is commonly read through the fluorescence of an indicator in the cells.)
Consider `Fc1ccc(N2CCN(Cc3ccc4c(c3)OCO4)CC2)cc1`, for which the activation was 6.76%.
To `COC(=O)C1=C(c2ccc(F)cc2OCc2ccccc2)C[C@@H]2CC[C@H]1N2C(=O)NCc1ccc(OC)c(OC)c1` belongs -0.652%; to `COc1ccc(CN2CCN(c3ccccc3F)CC2)c(OC)c1`, 71.7% (active).
Next, `O=C(CCC(=O)N1C[C@H]2C[C@@H](C1)c1cccc(=O)n1C2)NCc1ccccc1C(F)(F)F`: 0.976%.
To `CCOC(=O)C1(Cc2ccc(Cl)cc2)CCN(C(C)CCn2cccn2)CC1` (stereo not given) belongs 72.7% (active); to `Fc1cccc(F)c1CN1CCN(Cc2c(F)cccc2F)CC1`, 1.26%.
Take `CC(C)c1ccc(O)c(CN2CCN(c3ccccc3)CC2)c1`: the activation was -1.71%.
Next, `Cc1nnc(NC(=O)c2cccn(Cc3cccc(F)c3)c2=O)s1`: 0.455%.
To `COC(=O)C1=C(c2ccc3ccccc3c2)C[C@@H]2CC[C@H]1N2C(=O)NCCO` belongs -0.422%; to `CCOC(=O)C1(CCc2ccccc2)CCN(Cc2ccco2)CC1`, 0.433%; to `Cc1cccc(Cn2cccc(C(=O)Nc3ccc4c(c3)OCCO4)c2=O)c1`, 0.0946%.
To `Oc1cc2c(cc1CN1CCN(c3ccccc3)CC1)OCO2` belongs 83.3% (active); to `COC(=O)C1=C(c2cccc(OCc3ccccc3)c2)C[C@@H]2CC[C@H]1N2C(=O)NNCc1ccccc1`, -0.13%.
For `COc1ccccc1CN1CCN(C(=O)Cc2ccccc2)CC1`, the activation was 0.485%.
To `CCc1ccc(OCC(=O)N2CCN(CC(=O)Nc3ccccc3Cl)CC2)cc1` belongs 1.2%.

For the origin of these results see PubChem BioAssay AID485358 (National Center for Advancing Translational Sciences (NCATS), 2010).
